Results on five molecules are retold here after PubChem BioAssay.

The subject of assay [1] is PRMT1 (protein arginine N-methyltransferase 1). Briefly: PRMT1 binders on small-molecule microarrays, primary screen, biochemical, small-molecule microarray, 635 nm fluorescence (AID 1088).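 Note: binding of Prmt1 protein to compounds spotted on small-molecule microarray slides.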 To be noted: small-molecule microarray binding, higher = more signal.
The nature of assay [2]: yeast growth modulation, basal conditions, primary screen, YJM789 clinical isolate, OD600, 24 h (AID 1089).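 Note: growth of clinical yeast isolate S. cerevisiae YJM 789 seeded 1000 cells per well; test concentration not given here.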 To be noted: S. cerevisiae YJM789 growth, higher = more signal, called active from +8 up or from −8 down.
The nature of assay [3]: fission yeast growth modulation, primary screen, strain 972, OD600, 24 h, no modulator (AID 1090).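 Note: basal condition with compound alone and no growth modifier present; test concentration not given here.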 To be noted: S. pombe 972 growth, higher = more signal, called active from +8 up or from −8 down.
The nature of assay [4]: S. cerevisiae growth modulation with rapamycin, primary screen, strain BY4716, OD600, 96 h (AID 1091). Note: test concentration not given here. To be noted: higher = more signal, called active from +8 up or from −8 down.
The target of assay [5] is Torsin-1A-interacting protein 2 (Homo sapiens) (UniProt Q8NFQ8). Briefly: LULL1 binders on small-molecule microarray, primary screen, cell lysate, human LULL1 lysate, 635/667 nm fluorescence (AID 1092).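 Note: probe is lysate of COS7 cells overexpressing human LULL1; score merges per-feature 667 nm fluorescence with signal-to-noise.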 To be noted: hLULL1 lysate binding, 635 nm fluorescence, higher = more signal.
Assay [6] in a line: E. coli growth modulation, two-sided OD650, primary screen, E. coli filamentation project, strain DRC41, 24 h (AID 1093).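 Note: MC1000 strain lacking acrAB efflux and sulA so SOS filamentation is blocked; test concentration not given here.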 To be noted: OD650, 24 h, higher = more signal, called active from +8 up or from −8 down.
Assay [7] can be described thus: small-molecule microarray binders of probe aLefty2, primary screen, biochemical, biotinylated probe, 635/667 nm fluorescence (AID 1094).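 Note: score merges spot fluorescence near 667 nm with spot signal-to-noise ratio.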 To be noted: higher = more signal.
Assay [8] deals with Noggin (protein binding on small-molecule microarray). The assay can be described thus: Noggin binders on small-molecule microarray, primary screen, biochemical, 635/667 nm fluorescence (AID 1095).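 Note: score merges 667 nm feature fluorescence with signal to noise over triplicate slides.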 To be noted: 635 nm fluorescence, higher = more signal.
Assay [9] addresses Neurogenic locus notch homolog protein 3 (Homo sapiens) (UniProt Q9UM47). Briefly: NOTCH3 binders on small-molecule microarray, primary screen, biochemical, 635/667 nm fluorescence (AID 1096). To be noted: NOTCH3 binding, 635 nm fluorescence, higher = more signal.
Assay [10] can be described thus: small-molecule microarray binders of probe aEGFR, primary screen, biochemical, biotinylated probe, 635/667 nm fluorescence (AID 1097).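 Note: probe is a biotinylated anti-EGFR antibody binding compounds printed on slides; score combines fluorescence near 667 nm and signal to noise of each spot.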 To be noted: higher = more signal.
In assay [11] the test system is Plasmodium falciparum Sir2 (PF13_0152, Sir2A). The assay can be described thus: pfSir2 binders on small-molecule microarrays, primary screen, biochemical, small-molecule microarray, 635 nm fluorescence (AID 1098).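 Note: score merges spot fluorescence intensity with its signal-to-noise ratio.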 To be noted: small-molecule microarray binding, fluorescence 635 nm; higher = more signal.
The nature of assay [12]: small-molecule microarray binders of probe aDKK1, primary screen, biochemical, biotinylated probe, 635/667 nm fluorescence (AID 1099).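 Note: score merges 667nm spot fluorescence with signal to noise across triplicate slides; reference of the scale not given here.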 To be noted: higher = more signal.
The nature of assay [13]: small-molecule microarray binders of probe aCHRDL2, primary screen, biochemical, biotinylated probe, 635/667 nm fluorescence (AID 1100). To be noted: higher = more signal.
Assay [14] can be described thus: splicing luciferase reporter signal modulators, primary screen, spliceosome inhibition project, cell-based, HEK293, splice +/- reporter (AID 1101).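 Note: HEK293 cells carrying a splicing-competent luciferase reporter gene; test concentration not given here.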 To be noted: luminescence, 24 h, higher = more signal, called active from +8 up or from −8 down. (In general: In a reporter assay the amount or activity of a reporter protein is the signal.)
The target in assay [15] is Fibroblast growth factor 10 (Homo sapiens) (UniProt O15520). The assay can be described thus: FGF10 binders on small-molecule microarrays, primary screen, biochemical, small-molecule microarray, 635 nm fluorescence (AID 1102). To be noted: FGF10 binding, fluorescence 635 nm, higher = more signal.
In assay [16] the test system is glycogen synthase kinase-3 (GSK3A per assay name; protocol says GSK3B). The assay can be described thus: GSK3 binders on small-molecule microarrays, primary screen, biochemical, small-molecule microarray, 635 nm fluorescence, GSK3A (AID 1103). Note: the record names both GSK3A and GSK3B. To be noted: small-molecule microarray binding, fluorescence 635 nm; higher = more signal.
For assay [17], the target named is Epidermal growth factor receptor (Homo sapiens) (UniProt P00533). The assay can be described thus: EGFR binders on small-molecule microarrays, primary screen, biochemical, small-molecule microarray, 635 nm fluorescence (AID 1104).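 Note: score merges 667 nm emission intensity with spot signal to noise over triplicate slides.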 To be noted: EGFR binding, higher = more signal.
The target in assay [18] is Follistatin-related protein 3 (Homo sapiens) (UniProt O95633). Briefly: FSTL3 binders on small-molecule microarrays, primary screen, biochemical, small-molecule microarray, 635 nm fluorescence (AID 1105).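 Note: score merges emission near 667 nm and signal to noise per printed spot across three slides.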 To be noted: FSTL3 binding, higher = more signal.
Assay [19] deals with Dickkopf-related protein 1 (Homo sapiens) (UniProt O94907). The assay can be described thus: DKK1 binders on small-molecule microarrays, primary screen, biochemical, small-molecule microarray, 635 nm fluorescence scan (AID 1106).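 Note: score merges emission near 667 nm with signal to noise over three replicate slides.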 To be noted: DKK1 binding, higher = more signal.
Assay [20] has as its system Inhibin beta A chain (activin A). Briefly: INHBA (activin A) binders on microarrays, primary screen, biochemical, small-molecule microarray, 635 nm fluorescence scan (AID 1107).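 Note: mouse activin A protein probed at 4.33 µg/mL on printed slides; score merges bound-protein fluorescence near 667 nm with spot signal-to-noise.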 To be noted: small-molecule microarray binding, higher = more signal.

Active and inactive are the calls of the source.

Epidermal growth factor receptor (Homo sapiens), sequence (P00533 whole entry, looked up): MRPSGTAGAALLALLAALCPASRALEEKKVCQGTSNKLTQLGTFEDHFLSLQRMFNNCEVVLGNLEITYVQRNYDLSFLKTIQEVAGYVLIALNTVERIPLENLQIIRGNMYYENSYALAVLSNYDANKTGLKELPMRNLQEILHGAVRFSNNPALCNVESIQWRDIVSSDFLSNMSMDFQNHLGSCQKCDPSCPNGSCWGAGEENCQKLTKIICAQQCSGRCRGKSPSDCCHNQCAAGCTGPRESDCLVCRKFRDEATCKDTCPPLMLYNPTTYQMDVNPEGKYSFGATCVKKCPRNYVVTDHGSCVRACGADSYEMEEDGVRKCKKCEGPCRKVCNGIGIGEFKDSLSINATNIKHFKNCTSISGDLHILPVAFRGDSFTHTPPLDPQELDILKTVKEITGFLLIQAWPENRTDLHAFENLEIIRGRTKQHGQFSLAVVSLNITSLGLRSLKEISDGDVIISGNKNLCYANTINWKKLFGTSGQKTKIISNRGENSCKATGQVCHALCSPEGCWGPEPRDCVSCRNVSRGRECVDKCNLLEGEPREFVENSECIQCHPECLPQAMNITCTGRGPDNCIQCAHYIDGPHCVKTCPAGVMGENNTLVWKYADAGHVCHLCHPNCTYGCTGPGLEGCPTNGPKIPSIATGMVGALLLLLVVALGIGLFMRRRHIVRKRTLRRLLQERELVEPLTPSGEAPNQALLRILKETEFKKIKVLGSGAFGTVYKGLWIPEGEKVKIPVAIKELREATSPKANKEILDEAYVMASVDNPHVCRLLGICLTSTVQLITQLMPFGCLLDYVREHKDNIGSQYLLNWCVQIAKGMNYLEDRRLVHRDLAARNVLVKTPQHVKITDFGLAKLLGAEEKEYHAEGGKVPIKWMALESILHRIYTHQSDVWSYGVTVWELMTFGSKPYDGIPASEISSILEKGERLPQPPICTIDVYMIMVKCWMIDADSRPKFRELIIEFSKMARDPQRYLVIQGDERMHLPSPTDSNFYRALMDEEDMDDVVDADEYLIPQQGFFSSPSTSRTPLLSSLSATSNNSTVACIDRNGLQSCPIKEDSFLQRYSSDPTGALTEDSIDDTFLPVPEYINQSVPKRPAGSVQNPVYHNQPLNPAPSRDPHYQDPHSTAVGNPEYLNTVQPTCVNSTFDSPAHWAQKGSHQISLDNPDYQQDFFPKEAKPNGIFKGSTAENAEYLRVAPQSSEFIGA
Torsin-1A-interacting protein 2 (Homo sapiens), sequence (Q8NFQ8 whole entry, looked up): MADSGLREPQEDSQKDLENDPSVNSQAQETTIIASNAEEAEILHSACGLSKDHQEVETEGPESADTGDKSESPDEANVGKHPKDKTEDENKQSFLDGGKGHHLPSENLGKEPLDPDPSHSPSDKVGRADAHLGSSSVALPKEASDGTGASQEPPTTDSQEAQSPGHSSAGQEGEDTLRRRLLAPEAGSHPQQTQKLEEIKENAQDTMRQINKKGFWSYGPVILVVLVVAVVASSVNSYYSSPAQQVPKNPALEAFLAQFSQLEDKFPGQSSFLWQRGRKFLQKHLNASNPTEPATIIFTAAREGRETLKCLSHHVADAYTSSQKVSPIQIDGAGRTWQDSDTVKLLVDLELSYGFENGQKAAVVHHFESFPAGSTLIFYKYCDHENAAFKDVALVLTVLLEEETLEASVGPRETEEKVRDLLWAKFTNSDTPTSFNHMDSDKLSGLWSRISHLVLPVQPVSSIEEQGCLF
Follistatin-related protein 3 (Homo sapiens), sequence (O95633 whole entry, looked up): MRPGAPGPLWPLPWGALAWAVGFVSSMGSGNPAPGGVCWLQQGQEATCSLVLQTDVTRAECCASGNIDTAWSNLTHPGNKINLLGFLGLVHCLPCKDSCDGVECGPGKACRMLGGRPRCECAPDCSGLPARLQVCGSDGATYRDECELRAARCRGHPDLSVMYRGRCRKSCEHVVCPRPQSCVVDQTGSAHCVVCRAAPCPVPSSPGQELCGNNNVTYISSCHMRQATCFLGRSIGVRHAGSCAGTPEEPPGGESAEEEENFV
Fibroblast growth factor 10 (Homo sapiens), sequence (O15520 whole entry, looked up): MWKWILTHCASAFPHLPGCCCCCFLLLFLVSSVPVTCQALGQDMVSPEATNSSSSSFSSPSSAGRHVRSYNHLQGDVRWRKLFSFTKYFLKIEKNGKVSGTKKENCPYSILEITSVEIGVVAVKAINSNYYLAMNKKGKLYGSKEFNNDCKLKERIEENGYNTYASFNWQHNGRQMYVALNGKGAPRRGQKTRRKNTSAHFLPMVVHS
Dickkopf-related protein 1 (Homo sapiens), sequence (O94907 whole entry, looked up): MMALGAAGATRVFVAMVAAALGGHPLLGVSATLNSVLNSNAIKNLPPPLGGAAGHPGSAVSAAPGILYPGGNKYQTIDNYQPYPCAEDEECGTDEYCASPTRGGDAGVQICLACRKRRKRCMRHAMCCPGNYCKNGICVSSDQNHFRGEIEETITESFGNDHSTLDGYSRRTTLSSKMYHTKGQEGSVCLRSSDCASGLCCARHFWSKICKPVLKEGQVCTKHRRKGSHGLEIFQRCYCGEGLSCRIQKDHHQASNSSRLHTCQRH
Neurogenic locus notch homolog protein 3 (Homo sapiens), sequence (Q9UM47 whole entry, looked up): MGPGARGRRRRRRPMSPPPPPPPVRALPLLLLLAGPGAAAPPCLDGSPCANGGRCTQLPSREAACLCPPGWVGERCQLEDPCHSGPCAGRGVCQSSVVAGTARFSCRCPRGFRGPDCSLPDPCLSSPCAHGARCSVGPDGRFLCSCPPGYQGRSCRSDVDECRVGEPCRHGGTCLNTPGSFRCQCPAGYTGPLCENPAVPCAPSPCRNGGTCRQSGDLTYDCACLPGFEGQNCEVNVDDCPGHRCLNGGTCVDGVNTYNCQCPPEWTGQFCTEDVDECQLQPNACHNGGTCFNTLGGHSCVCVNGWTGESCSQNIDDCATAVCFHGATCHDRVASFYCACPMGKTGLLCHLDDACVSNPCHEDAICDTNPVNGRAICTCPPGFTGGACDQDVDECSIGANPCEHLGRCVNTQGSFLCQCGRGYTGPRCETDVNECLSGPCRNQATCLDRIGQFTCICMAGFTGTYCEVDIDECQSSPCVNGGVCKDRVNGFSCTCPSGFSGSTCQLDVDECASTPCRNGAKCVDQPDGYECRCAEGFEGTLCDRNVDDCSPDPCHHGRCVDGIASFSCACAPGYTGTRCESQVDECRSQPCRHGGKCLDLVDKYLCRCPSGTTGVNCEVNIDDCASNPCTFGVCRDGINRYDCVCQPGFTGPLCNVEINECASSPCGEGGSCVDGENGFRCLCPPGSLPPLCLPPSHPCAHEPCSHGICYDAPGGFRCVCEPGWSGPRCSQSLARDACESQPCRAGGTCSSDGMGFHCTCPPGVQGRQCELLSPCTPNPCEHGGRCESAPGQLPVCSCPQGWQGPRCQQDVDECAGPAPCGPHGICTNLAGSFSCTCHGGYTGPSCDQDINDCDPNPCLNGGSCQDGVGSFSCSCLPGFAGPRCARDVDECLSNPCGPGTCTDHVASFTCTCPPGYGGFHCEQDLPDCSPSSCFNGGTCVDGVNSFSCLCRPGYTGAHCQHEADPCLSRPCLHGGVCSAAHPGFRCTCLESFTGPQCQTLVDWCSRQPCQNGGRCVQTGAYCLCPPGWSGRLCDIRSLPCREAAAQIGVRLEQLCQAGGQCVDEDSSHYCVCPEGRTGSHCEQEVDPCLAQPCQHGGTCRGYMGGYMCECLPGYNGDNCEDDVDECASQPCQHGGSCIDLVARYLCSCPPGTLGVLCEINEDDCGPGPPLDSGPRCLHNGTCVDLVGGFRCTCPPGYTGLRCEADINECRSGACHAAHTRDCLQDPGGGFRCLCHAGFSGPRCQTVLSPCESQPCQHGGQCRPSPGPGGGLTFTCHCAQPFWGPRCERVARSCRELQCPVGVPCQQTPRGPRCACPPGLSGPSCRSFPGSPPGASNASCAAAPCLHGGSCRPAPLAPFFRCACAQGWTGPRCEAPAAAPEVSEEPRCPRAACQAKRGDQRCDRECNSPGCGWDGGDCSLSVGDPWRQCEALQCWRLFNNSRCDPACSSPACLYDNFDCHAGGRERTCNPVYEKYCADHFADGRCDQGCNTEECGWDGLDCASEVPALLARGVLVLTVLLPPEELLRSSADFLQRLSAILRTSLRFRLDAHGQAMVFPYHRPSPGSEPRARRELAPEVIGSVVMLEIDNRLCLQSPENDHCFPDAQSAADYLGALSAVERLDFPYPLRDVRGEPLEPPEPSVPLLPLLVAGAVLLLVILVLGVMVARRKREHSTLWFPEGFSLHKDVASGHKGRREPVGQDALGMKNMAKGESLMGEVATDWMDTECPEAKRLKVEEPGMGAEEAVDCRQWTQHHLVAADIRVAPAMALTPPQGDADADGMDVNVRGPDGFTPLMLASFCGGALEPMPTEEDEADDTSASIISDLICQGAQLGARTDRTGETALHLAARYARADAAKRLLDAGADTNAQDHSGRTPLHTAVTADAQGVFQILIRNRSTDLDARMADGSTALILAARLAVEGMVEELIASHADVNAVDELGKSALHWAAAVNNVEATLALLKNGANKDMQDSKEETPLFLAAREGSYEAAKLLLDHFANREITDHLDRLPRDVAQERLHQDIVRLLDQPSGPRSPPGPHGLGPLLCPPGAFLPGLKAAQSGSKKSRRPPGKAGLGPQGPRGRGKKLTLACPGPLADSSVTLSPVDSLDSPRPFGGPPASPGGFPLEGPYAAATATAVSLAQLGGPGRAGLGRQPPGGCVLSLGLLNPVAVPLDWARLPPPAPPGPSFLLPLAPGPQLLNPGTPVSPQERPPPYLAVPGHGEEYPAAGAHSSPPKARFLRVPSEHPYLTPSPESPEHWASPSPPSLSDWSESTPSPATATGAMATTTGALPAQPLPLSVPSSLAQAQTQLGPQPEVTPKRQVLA

As to `CCCCN1CC=CC23O[C@@H]4/C=C\CCC(C)OC(=O)C4[C@H]2C(=O)N(C(C)CO)[C@@H]3C1=O` (stereo not given in full), the composite z-score was -1.58 in [1]; -1.13 in assay [5]; -0.317 in [7]; -0.422 in assay [8]; -0.878 in assay [9]; -0.401 in [10]. The composite z-score is 0.356 in [11]; -0.463 in assay [12]; -0.471 in assay [13]; -0.816 in assay [15]; -0.937 in assay [16]; -0.659 in [17]. Further, the composite z-score in [18] was -0.719; in assay [19], -0.127; in [20] it was 1.19. Further, the z-score in assay [2] is 0.324 (inactive); in assay [3], -0.944 (inactive); in assay [4], 0.316 (inactive); in assay [6], -0.182 (inactive); in assay [14] it was 1.07 (inactive).

`C[N+](C)(C)CCCCCCNC(=O)[C@H]1C[C@H]2C(=O)NCC(=O)N2[C@H]1c1cccc(OCCO)c1`: the composite z-score was 1.22 in assay [1]; 3.07 in [5]; -0.133 in assay [7]; 1.48 in assay [8]; 1.12 in assay [9]; 0.208 in [10]. Moreover, the composite z-score in assay [11] was 1.75; in assay [12], -0.149; in assay [13], 0.0218; in assay [15], 0.439; in assay [16], 0.548; in assay [17], 0.228. The composite z-score is 0.969 in assay [18], 1.28 in assay [19] and 0.169 in [20]. For the same molecule, the z-score in assay [2] is -0.874 (inactive); in [3], 0.198 (inactive); in assay [4] it was 0.0891 (inactive); in assay [6], -0.329 (inactive); in assay [14] it was -0.34 (inactive).

Regarding `COC(=O)[C@@H]1N=C(c2ccc(OCCCO)cc2)O[C@@H]1c1ccccc1CN=[N+]=[N-]`, the composite z-score in [1] is 1.01; in [5], 1.74; in assay [7] it was 0.109; in [8], -0.0395; in assay [9] it was 0.327; in assay [10], -0.0802. Also, the composite z-score is -0.418 in assay [11]; 0.502 in assay [12]; 1.2 in assay [13]; -0.648 in [15]; -1.01 in [16]; -0.428 in assay [17]. Also, the composite z-score in assay [18] is -0.547; in assay [19] it was -1.36; in [20], 0.778. Besides, the z-score is 0.23 (inactive) in [2]; -0.956 (inactive) in assay [3]; -1.14 (inactive) in assay [4]; 1.05 (inactive) in assay [6]; 0.0193 (inactive) in assay [14].

Turning to `C[C@H]1NC(=O)C([C@@H](C)OCc2ccccc2)NC(=O)[C@@]23C(=O)N[C@@H](Cc4ccccc4)C2[C@H](C)[C@@]2(C)O[C@H]2C3/C=C/C/C=C\CNC1=O` (stereo not given in full), the composite z-score in assay [1] was -0.242; in assay [5], 0.721; in assay [7], -0.192; in assay [8], 0.797; in assay [9], 0.0201; in [10], -0.168. In addition, the composite z-score in assay [11] is 0.0032; in [12] it was -0.333; in assay [13] it was -0.603; in assay [15], 0.699; in assay [16] it was -0.3; in assay [17] it was 0.281. The composite z-score in assay [18] amounted to 0.511; in [19] it was 0.722; in assay [20], 1.43. Besides, the z-score in assay [2] is 0.823 (inactive); in assay [3], -0.389 (inactive); in [4] it was 1.06 (inactive); in assay [6], 0.147 (inactive); in assay [14], 0.219 (inactive).

As for `C=C(COC)/C(=C/C[C@H](OC(=O)c1ccncc1)c1ccc(OCCO)cc1)c1cc(C(=O)OC)ccc1OC`, the composite z-score in assay [1] was 1.41; in assay [5], 2.28; in assay [7], -0.0337; in assay [8], 1.01; in assay [9], 1.1; in [10], -0.0828. In addition, the composite z-score was 0.674 in assay [11]; 0.17 in assay [12]; 0.118 in [13]; 1.47 in [15]; 0.32 in assay [16]; -0.0503 in assay [17]. The figures for the composite z-score in [18], in assay [19] and in [20] were 0.967, 0.8 and 1.04, respectively. The z-score in assay [2] is -0.823 (inactive); in [3] it was -1.2 (inactive); in assay [4] it was -0.649 (inactive); in assay [6] it was 1.59 (inactive); in assay [14] it was -0.767 (inactive).
